ERp5 block – blocks human ERp5 reductase activity on insulin | ERp5 insulin aggregation, absorbance 650 nm, 90 min | inhibition, % at 9.99 µM | 350,000 compounds, 0.05% hits | AID 651711;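 active = mean replicate inhibition above about 25%, with every replicate also reaching it, limit read from the data, passing the limit was not always enough; inconclusive = only one of those two criteria met; inactive = neither criterion met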
Target sequence (Q15084 whole entry, looked up): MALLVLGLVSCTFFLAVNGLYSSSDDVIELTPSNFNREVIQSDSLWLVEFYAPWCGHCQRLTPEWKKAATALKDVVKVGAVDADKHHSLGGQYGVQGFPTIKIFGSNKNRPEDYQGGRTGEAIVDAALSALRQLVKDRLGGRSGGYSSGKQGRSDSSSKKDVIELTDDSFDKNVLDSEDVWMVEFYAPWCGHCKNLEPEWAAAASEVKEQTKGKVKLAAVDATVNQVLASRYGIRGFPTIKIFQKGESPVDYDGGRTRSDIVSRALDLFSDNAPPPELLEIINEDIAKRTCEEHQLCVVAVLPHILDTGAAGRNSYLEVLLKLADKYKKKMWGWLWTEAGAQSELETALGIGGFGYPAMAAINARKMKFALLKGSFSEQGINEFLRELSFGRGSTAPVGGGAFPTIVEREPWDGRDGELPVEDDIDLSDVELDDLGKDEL
DENV2 CPE rescue – DENV2-induced cell death inhibition. DENV2-infected cells, cytopathic effect rescue, plate reader. CPE inhibition, % at 9.99 µM. 350,000 compounds, 1.7% hits; in the data active = CPE inhibition above about 20%, passing the limit was not always enough; inconclusive = no clear call, values can overlap the other calls; tested in BHK-21 cells;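 also: 0% = median of neutral control wells and 100% = median of positive control wells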
PDI turbidity – blocks human protein disulfide isomerase activity; P07237; PDI insulin aggregation turbidity, A650, 90 min; inhibition, % at 10 µM; 350,000 compounds, 0.052% hits; AID 588391;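 active = mean inhibition across replicates of 30% or more, whatever share of single replicates reach that level; inconclusive = mean inhibition below 30% while every single replicate reaches 30%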
Rtt109 HAT inh – blocks Candida albicans Rtt109/Vps75 acetyltransferase activity; Q5AAJ8; purified Rtt109/Vps75, ThioGlo CoA-SH fluorescence, 4 h; inhibition, % at 34.9 µM; 330,000 compounds, 0.16% hits;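 active = inhibition of at least 50% in every replicate; inconclusive = best replicate reaches 50% inhibition but some replicates fall short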
SIRT5 inh – blocks human SIRT5 desuccinylation of peptide; inhibition, % at 15 µM; 330,000 compounds, 1.1% hits; Purified SirT5, succinyl-peptide AMC, trypsin-coupled fluorescence; AID 652115; in the data active = inhibition above about 15%; inconclusive = no clear call, values can overlap the other calls
An asterisk follows results filed as active; ! = not active in a repeat. Hits are enriched below; roughly 2.3% of the tested compounds scored in any of these assays.

What do the screens show for `CCCNC(=O)N1CC2(CN(S(=O)(=O)c3ccc(OC)cc3)C2)c2c(n(C)c3cc(OC)ccc23)[C@H]1CO`?
ERp5 block: -5.7; DENV2 CPE rescue: 17.4; SIRT5 inh: 16.0*

Results for C[C@H]1CN([C@@H](C)CO)C(=O)c2cc(NC(=O)CCC(F)(F)F)ccc2O[C@H]1CN(C)Cc1ccc(C(=O)Nc2ccccc2N)cc1 ?
ERp5 block: 4.1; DENV2 CPE rescue: 10.3

What do the screens show for `C/C(=N/NC(=O)CNC(=O)CCc1ccccc1)c1ccc(Cl)c(Cl)c1`?
ERp5 block: 2.0; DENV2 CPE rescue: 1.7; PDI turbidity: -7.6; Rtt109 HAT inh: -3.6; SIRT5 inh: 16.3*

Results for O=C(Nc1ccc(F)cc1)Nc1ccc2c(c1)[C@H]1C[C@H](CC(=O)N3CCOCC3)O[C@H](CO)[C@H]1O2 ?
ERp5 block: -3.1; DENV2 CPE rescue: -2.5; SIRT5 inh: -3.9

How did COc1ccc(CN2C(=O)CCC2(C)c2nnnn2-c2c(C)cccc2C)cc1 (configuration not stated) do in these assays?
ERp5 block: 6.2; DENV2 CPE rescue: 13.0

Results for COc1ccccc1C(=O)N/C(=C/c1ccccc1)C(=O)NC(CCSC)C(=O)O (configuration not stated) ?
ERp5 block: -7.4; PDI turbidity: -1.1; Rtt109 HAT inh: 22.0; SIRT5 inh: -2.0

What do the screens show for `O=C1Nc2ccccc2-c2nnnn2C1N1CCCC1` (configuration not stated)?
ERp5 block: 4.1; DENV2 CPE rescue: -15.0; SIRT5 inh: 17.9*

How did C[C@@H]1CCCCO[C@@H](CN(C)CC2CC2)[C@H](C)CN([C@@H](C)CO)C(=O)c2cc(NC(=O)CCCN(C)C)ccc2O1 do in these assays?
ERp5 block: -5.2; DENV2 CPE rescue: 12.1

What do the screens show for `COc1ccccc1C(=O)N/C(=C\c1ccccc1)C(=O)NC(Cc1ccccc1)C(=O)O` (configuration not stated)?
ERp5 block: 4.2; DENV2 CPE rescue: 4.3; PDI turbidity: 1.4; Rtt109 HAT inh: 9.0; SIRT5 inh: 69.9*

How did O=c1c(OC2OC(CO)C(O)C(O)C2OC2OC(CO)C(O)C(O)C2O)c(-c2ccc(O)cc2)oc2cc(O)cc(O)c12 (configuration not stated) do in these assays?
ERp5 block: -1.0; DENV2 CPE rescue: 19.3; Rtt109 HAT inh: 11.5

Results for COc1ccc(NC(=O)N(C)C[C@H]2Oc3c(NS(C)(=O)=O)cccc3C(=O)N([C@@H](C)CO)C[C@H]2C)cc1 ?
ERp5 block: -3.7; DENV2 CPE rescue: 1.2; SIRT5 inh: 32.6*

Results for C[C@H](CO)N1C[C@H](C)[C@@H](CN(C)C(=O)Cc2ccncc2)Oc2cc(C#CC3CCCC3)ccc2S1(=O)=O ?
ERp5 block: -5.5; DENV2 CPE rescue: -13.0; SIRT5 inh: 2.4

Results for CCOC(=O)C1CCN(S(=O)(=O)c2ccc3c(c2)CC(C)N3C(=O)C2CCC2)CC1 (configuration not stated) ?
ERp5 block: 3.0; DENV2 CPE rescue: 2.5; PDI turbidity: -2.0; Rtt109 HAT inh: 53.5*; SIRT5 inh: -3.1

What do the screens show for `Cc1noc(C)c1S(=O)(=O)Nc1ccc2c(c1)CC(=O)N([C@@H](C)CO)C[C@@H](C)[C@H](CN(C)C(=O)NC1CCCCC1)O2`?
ERp5 block: 4.4; DENV2 CPE rescue: 22.4*; SIRT5 inh: -3.0

How did COc1ccc(CN2C(=O)C(CC(=O)NCCc3ccccn3)CC(C(=O)N(C)C)=C2C)cc1 (configuration not stated) do in these assays?
ERp5 block: -6.5; DENV2 CPE rescue: 2.8; PDI turbidity: 13.1; SIRT5 inh: 0.9

How did CC(C)(C)OC(=O)C[C@H]1C/C=C\C[C@@H](CC(=O)N[C@@H](CO)Cc2ccccc2)C(=O)NC[C@H](c2ccccc2)OC1=O do in these assays?
ERp5 block: -5.2; DENV2 CPE rescue: 57.7*; PDI turbidity: -6.8; Rtt109 HAT inh: 0.6; SIRT5 inh: 0.9

Results for C[C@H](CO)N1C[C@H](C)[C@@H](CN(C)C(=O)Nc2ccc3c(c2)OCO3)Oc2c(NC(=O)C3CC3)cccc2C1=O ?
ERp5 block: 6.5; DENV2 CPE rescue: 10.4; PDI turbidity: 2.6; Rtt109 HAT inh: 0.3; SIRT5 inh: 22.4*!

What do the screens show for `CC(=O)N1[C@H](CN(C)C(=O)c2ccccc2F)[C@@H](c2ccccc2)[C@@H]1CO`?
ERp5 block: -0.1; DENV2 CPE rescue: 61.2*; SIRT5 inh: -3.2

Results for C[C@H](CO)N1C[C@H](C)[C@H](CN(C)S(=O)(=O)c2ccc(F)cc2)Oc2c(NC(=O)CCCCCC(=O)Nc3ccccc3N)cccc2C1=O ?
ERp5 block: 4.5; DENV2 CPE rescue: -8.4

How did C[C@H]1CCCCO[C@H](CN(C)C(=O)C2CCCCC2)[C@@H](C)CN([C@@H](C)CO)C(=O)c2cc(NC(=O)NC3CCCCC3)ccc2O1 do in these assays?
ERp5 block: 0.7; DENV2 CPE rescue: 4.2; PDI turbidity: 3.0; SIRT5 inh: 15.7*!

Compound activity (PubChem)
